Records with an inconclusive call do not appear. Values without a mark were called inactive. Calls follow the shape of the dose curve; as a rule, active = well fitted cell-killing curve with a large enough effect; inconclusive = small, poorly fitted or top-dose-only effect, or effect the other way; inactive = flat fitted curve, though single readings scatter. Where a SMILES comes first, the peptide text is derived from it. The star is where a group is joined. AFC = O=c1cc(C(F)(F)F)c2ccc(N*)cc2o1
system: Es-2; assay: Primary qHTS to identify gynecologic anti-cancer compounds using libraries of approved drugs and bioactive compounds (AID 1345084); conditions: Gynecologic cancer cell panel viability, ATPlite luminescence, 48 h; series mostly up to 57.5 µM; activity change, negative = cytotoxicity: at the top concentration; also: nearly all actives have a fitted effect of over 55% in size
In short: (§1)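 Measured: luminescence after ATPlite addition (15 min, RT). Exposure: 48 h, 37 C, 5% CO2.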
% is scaled to controls: 0 for no effect and ±100 for the full control effect.

SMILES | activity change, negative = cytotoxicity
COc1ccc(/C=C/C(=O)O[C@H]2[C@H](O[C@H]3[C@@H]4C=CO[C@@H](O[C@@H]5O[C@H](CO)[C@@H](O)[C@H](O)[C@H]5O)[C@@H]4[C@@]4(CO)O[C@@H]34)O[C@@H](C)[C@H](O)[C@H]2OC(C)=O)cc1 | 3.8% [at 25.3 µM]
COC(=O)C12C(=O)C(C)=C(O)C1(C)C(C)=CC1C3(CO)CCC(O)C(C)(C)C3CCC12C (stereo unspecified) | -3.7% [at 25.3 µM]
C=C1[C@H](OC(C)=O)[C@H]2[C@@H](OC(C)=O)[C@](C)(OC(C)=O)C[C@]2(OC(C)=O)C(=O)[C@H](C)/C=C/C(C)(C)C(=O)[C@H](OC(=O)C(C)C)[C@H]1OC(C)=O | 5.83% [at 25.3 µM]
COC(=O)N(C)c1c(N)nc(-c2nn(Cc3ccccc3F)c3ncccc23)nc1N | 5.29%
C=C1C[C@]23C[C@H]1CC[C@H]2[C@@]1(C)CCC[C@@]2(C)C(=O)O[C@@H]([C@@H]3O)[C@@H]12 | -1.49% [at 38.5 µM]
CC(O)CCC1C(CO[C@@H]2O[C@H](CO)[C@@H](O)[C@H](O)[C@H]2O)CC(O)CC1(C)C (stereo partly specified) | 14.8% [at 38.5 µM]
CC1=C2C[C@H]3O[C@@]3(C)CCC3O[C@@]3(C)C[C@@]2(O)OC1=O (stereo partly specified) | 0.884%
O=C(O)Cc1cn(C2OCC(O)C(O)C2O[C@@H]2O[C@H](CO)[C@@H](O)[C@H](O)[C@H]2O)c2ccccc12 (stereo partly specified) | -3.36% [at 25.3 µM]
CC(C)C(C#N)O[C@@H]1O[C@H](CO[C@@H]2O[C@@H](C)[C@H](O)[C@@H](O)[C@H]2O)[C@@H](O)[C@H](O)[C@H]1O (stereo partly specified) | 0.971% [at 25.3 µM]
COC1CC(OC2CCC3(C)C(=CCC4C3C(OC(C)=O)C(OC(=O)/C=C/c3ccccc3)C3(C)C(C(C)O)CCC43O)C2)OC(C)C1OC1CC(OC)C(OC2OC(C)C(OC3OC(CO)C(O)C(O)C3O)C(OC)C2O)C(C)O1 (stereo unspecified) | 4.75% [at 6.55 µM]
C=C1C(O)CC2C(C(=O)O)=COC(O[C@@H]3O[C@H](COC(=O)/C=C/c4ccc(O)cc4)[C@@H](O)[C@H](O)[C@H]3O)C12 (stereo partly specified) | 1.73% [at 25.3 µM]
CC(=O)O[C@H]1CC[C@H](C)[C@@]2(C)[C@H](OC(C)=O)c3c(C)coc3C(=O)[C@H]12 | -5.18% [at 38.5 µM]

system: HeLa; assay: as above; conditions: Gynecologic cancer cell panel viability, ATPlite luminescence, 48 h; series mostly up to 57.5 µM; activity change, negative = cytotoxicity: at the top concentration
In short: as §1

SMILES | activity change, negative = cytotoxicity
CCC(C)C(=O)O[C@H]1CCC=C2C=C[C@H](C)[C@H](CC[C@@H](O)C[C@@H](O)CC(=O)O)[C@H]21 (stereo partly specified) | -7.61% [at 25.3 µM]
CC(=O)NC1C(OC(C)(C)C2CCC3(C)C=C(C4CCC5C4(C)CC(O)C4OC(C(C)(C)O)CCC45C)CCC3O2)OC(CO)C(O)C1O (stereo unspecified) | -1.55% [at 25.3 µM]
CC(=O)O[C@@H]1c2c3c(cc(O)c2C(=O)O[C@@H]1C)O[C@@]1(C)[C@@H](O)C[C@H]2C(C)(C)C(=O)C=C[C@]2(C)[C@@H]1C3 | -6.87% [at 25.3 µM]
COc1c(C)c(OCC(O)C(C)(C)O)cc2c1COC2=O (stereo unspecified) | 1.77%
CC(=O)CC1CCC(C(C)C(=O)OCC(O)CO)O1 (stereo unspecified) | -16.5%
O=C(O)COCCN1CCN([C@H](c2ccccc2)c2ccc(Cl)cc2)CC1 | 15.8%
Nc1nc2c(ncn2[C@@H]2O[C@@H]3COP(=O)(O)O[C@H]3[C@H]2O)c(=O)[nH]1 | 14.7%
CC1=C(C(=O)O)/C(=C/CO[C@@H]2O[C@H](COC(=O)/C=C/c3ccc(O)cc3)[C@@H](O)[C@H](O)[C@H]2O)C(O)C1 (stereo partly specified) | 2.8% [at 25.3 µM]
Cc1cc(C)c2c(N)c(C(=O)NCc3ccc(Cl)cc3)sc2n1 | -3.29%
CC(=O)OC1C(O)C2C(C)C3=CC(=O)OC3(O)CC2C2(C)CCCC(C)(CO)C12 (stereo unspecified) | 6.85% [at 25.3 µM]
CC(C)C(NC(=O)c1ccc2ccccc2n1)C(=O)NC(CC(=O)O)C(=O)COc1c(F)cccc1F (stereo unspecified) | 5.81%
O=C(Nc1ccc(-c2ccncc2)cc1)N[C@H](CO)c1ccccc1 | -0.358%
CC1=CC2/C=C(\C)CC[C@@H](O)[C@@H](O)[C@@H]3O[C@@H]3C(=O)[C@]23C(=O)N[C@@H](CC(C)C)[C@@H]3[C@@H]1C (stereo partly specified) | 1.79% [at 25.3 µM]
O=C(NCC(O)CO)c1ccncc1Nc1ccc(I)cc1F (stereo unspecified) | -2.71%
CC1(C)CC2=C3C=CC4C5(C)CCC(O)C(C)(C)C5CCC4(C)C3(C)CCC2(C)C(O)C1 (stereo unspecified) | -0.878% [at 25.3 µM]
COC(=O)C1=CO[C@@H](O[C@@H]2O[C@H](CO)[C@@H](O)[C@H](O)[C@H]2O)[C@H]2[C@@H]1CC(OC)O[C@@H]2C (stereo partly specified) | 6.69% [at 25.3 µM]
C[C@@H]1O[C@@H](O[C@@H]2[C@@H](O[C@@H]3O[C@@H](C)[C@H](O[C@@H]4OC[C@H](O)[C@H](O[C@@H]5OC[C@@H](O)[C@H](O)[C@H]5O)[C@H]4O)[C@@H](O[C@@H]4OC[C@](O)(CO)[C@H]4O)[C@H]3O)[C@H](OC(=O)[C@]34CCC(C)(C)C[C@H]3C3=CCC5[C@@]6(C)C[C@H](O)[C@H](O[C@@H]7O[C@H](CO[C@@H]8OC[C@H](O)[C@H](O)[C@H]8O)[C@@H](O)[C@H](O)[C@H]7O)C(C)(C)C6CC[C@@]5(C)[C@]3(C)C[C@H]4O)OC[C@H]2O)[C@H](O)[C@H](O)[C@H]1O (stereo partly specified) | 4.56% [at 6.55 µM]
C=C1CCCC2(C)CC3(OC)OC(=O)C(C)=C3CC12 (stereo unspecified) | 0.866%
CC(C)=CCC/C(C)=C/CCC1(C)Oc2c(c(O)cc3c2CN(C(CCC(=O)O)C(=O)O)C3=O)CC1O (stereo unspecified) | -10.7% [at 25.3 µM]
C=C(C(=O)O)C1CCC2(C)CCC(O)C(=C)C2C1 (stereo unspecified) | 4.49%

SMILES | activity change, negative = cytotoxicity
CC12CCC3c4ccc(OC5OC(C(=O)O)C(O)C(O)C5O)cc4CCC3C1CCC2O (stereo unspecified) | 15.1%
CC(=O)N[C@@H](Cc1c[nH]c2ccccc12)C(=O)N[C@@H](CCC(=O)O)C(=O)N[C@@H](Cc1cnc[nH]1)C(=O)N[C@@H](CC(=O)O)C(=O)Nc1ccc2c(C(F)(F)F)cc(=O)oc2c1 (Ac-WEHD-{AFC}) | 3.18% [at 38.5 µM]
C[C@@H]1O[C@@H](O[C@H]2[C@@H](OC(=O)[C@]34CCC(C)(C)CC3C3=CCC5[C@@]6(C)C[C@H](O)[C@H](O[C@@H]7O[C@H](C(=O)O)[C@@H](O)[C@H](O)[C@H]7O)[C@@](C)(C(=O)O)C6CC[C@@]5(C)[C@]3(C)CC4)OC[C@H](O)[C@@H]2O)[C@H](O)[C@H](O)[C@H]1O[C@@H]1OC[C@@H](O)[C@H](O)[C@H]1O (stereo partly specified) | -0.61% [at 11.6 µM]
CC12CCC(C(OC3OC(COC4OCC(O)(CO)C4O)C(O)C(O)C3O)C1)C(C)(C)O2 (stereo unspecified) | 3.51% [at 25.3 µM]
O=C(/C=C\c1ccc(O)cc1)N[C@@H](Cc1ccc(O)cc1)C(=O)O | 11.6% [at 38.5 µM]
O=C(O)c1cccc(S(=O)(=O)N2CCc3ccccc3C2)c1 | -0.366%
C[C@@H]1O[C@@H](O[C@H]2[C@H](O)[C@@H](O[C@@H]3O[C@H](CO)[C@@H](O)[C@H](O[C@@H]4O[C@H](CO)[C@@H](O)[C@H](O)[C@H]4O)[C@H]3O)[C@H](O[C@H]3CC[C@@]4(C)C(=CC[C@@H]5C4CC[C@@]4(C)C5C[C@@H]5OC6(CC[C@@](C)(CO[C@@H]7O[C@H](CO)[C@@H](O)[C@H](O)[C@H]7O)O6)[C@@H](C)[C@@H]54)C3)O[C@@H]2CO)[C@H](O)[C@H](O)[C@H]1O (stereo partly specified) | -3.62% [at 6.55 µM]
COc1ccc(/C=C/C(=O)O[C@H]2[C@H](O[C@H]3[C@@H]4C=CO[C@@H](O[C@@H]5O[C@H](CO)[C@@H](O)[C@H](O)[C@H]5O)[C@@H]4[C@@]4(CO)O[C@@H]34)O[C@@H](C)[C@H](O)[C@H]2OC(C)=O)cc1 | 16.9% [at 25.3 µM]
COC(=O)C12C(=O)C(C)=C(O)C1(C)C(C)=CC1C3(CO)CCC(O)C(C)(C)C3CCC12C (stereo unspecified) | -8.85% [at 25.3 µM]
C=C1[C@H](OC(C)=O)[C@H]2[C@@H](OC(C)=O)[C@](C)(OC(C)=O)C[C@]2(OC(C)=O)C(=O)[C@H](C)/C=C/C(C)(C)C(=O)[C@H](OC(=O)C(C)C)[C@H]1OC(C)=O | 9.39% [at 25.3 µM]
COC(=O)N(C)c1c(N)nc(-c2nn(Cc3ccccc3F)c3ncccc23)nc1N | 5.29%
C=C1C[C@]23C[C@H]1CC[C@H]2[C@@]1(C)CCC[C@@]2(C)C(=O)O[C@@H]([C@@H]3O)[C@@H]12 | -2.89% [at 38.5 µM]
CC(O)CCC1C(CO[C@@H]2O[C@H](CO)[C@@H](O)[C@H](O)[C@H]2O)CC(O)CC1(C)C (stereo partly specified) | 12% [at 38.5 µM]
CC1=C2C[C@H]3O[C@@]3(C)CCC3O[C@@]3(C)C[C@@]2(O)OC1=O (stereo partly specified) | 7.89%
O=C(O)Cc1cn(C2OCC(O)C(O)C2O[C@@H]2O[C@H](CO)[C@@H](O)[C@H](O)[C@H]2O)c2ccccc12 (stereo partly specified) | 1.94% [at 25.3 µM]
CC(C)C(C#N)O[C@@H]1O[C@H](CO[C@@H]2O[C@@H](C)[C@H](O)[C@@H](O)[C@H]2O)[C@@H](O)[C@H](O)[C@H]1O (stereo partly specified) | 12.3% [at 25.3 µM]
COC1CC(OC2CCC3(C)C(=CCC4C3C(OC(C)=O)C(OC(=O)/C=C/c3ccccc3)C3(C)C(C(C)O)CCC43O)C2)OC(C)C1OC1CC(OC)C(OC2OC(C)C(OC3OC(CO)C(O)C(O)C3O)C(OC)C2O)C(C)O1 (stereo unspecified) | -0.474% [at 6.55 µM]
C=C1C(O)CC2C(C(=O)O)=COC(O[C@@H]3O[C@H](COC(=O)/C=C/c4ccc(O)cc4)[C@@H](O)[C@H](O)[C@H]3O)C12 (stereo partly specified) | 13.5% [at 25.3 µM]
CC(=O)O[C@H]1CC[C@H](C)[C@@]2(C)[C@H](OC(C)=O)c3c(C)coc3C(=O)[C@H]12 | 5.45% [at 38.5 µM]

Source: PubChem BioAssay (NCATS)
